Measured values: PubChem BioAssay AID488847 (NMMLSC, 2010)
The campaign covered roughly 330,000 compounds. About 1,900 (0.58%) were called active.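 How the source made its calls: active means inhibition of aptamer binding above 40%, roughly 3 SD of noise, on plates passing a quality check; inactive means the rest.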 This excerpt belongs to a sample that is enriched for actives.

Molecular target: Beta-adrenergic receptor kinase 1 (Homo sapiens) (UniProt P25098)
Assay: compounds blocking aptamer binding on GRK2 – biochemical, human GRK2, bead flow cytometry, HTS, primary screen (AID 488847);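 further: median bead fluorescence of bound FAM aptamer so fluorescent compounds give negative values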
Details: FAM-aptamer displacement from GRK2, at 10 µM, active compounds read high

Beta-adrenergic receptor kinase 1 (Homo sapiens), sequence (P25098 whole entry, looked up): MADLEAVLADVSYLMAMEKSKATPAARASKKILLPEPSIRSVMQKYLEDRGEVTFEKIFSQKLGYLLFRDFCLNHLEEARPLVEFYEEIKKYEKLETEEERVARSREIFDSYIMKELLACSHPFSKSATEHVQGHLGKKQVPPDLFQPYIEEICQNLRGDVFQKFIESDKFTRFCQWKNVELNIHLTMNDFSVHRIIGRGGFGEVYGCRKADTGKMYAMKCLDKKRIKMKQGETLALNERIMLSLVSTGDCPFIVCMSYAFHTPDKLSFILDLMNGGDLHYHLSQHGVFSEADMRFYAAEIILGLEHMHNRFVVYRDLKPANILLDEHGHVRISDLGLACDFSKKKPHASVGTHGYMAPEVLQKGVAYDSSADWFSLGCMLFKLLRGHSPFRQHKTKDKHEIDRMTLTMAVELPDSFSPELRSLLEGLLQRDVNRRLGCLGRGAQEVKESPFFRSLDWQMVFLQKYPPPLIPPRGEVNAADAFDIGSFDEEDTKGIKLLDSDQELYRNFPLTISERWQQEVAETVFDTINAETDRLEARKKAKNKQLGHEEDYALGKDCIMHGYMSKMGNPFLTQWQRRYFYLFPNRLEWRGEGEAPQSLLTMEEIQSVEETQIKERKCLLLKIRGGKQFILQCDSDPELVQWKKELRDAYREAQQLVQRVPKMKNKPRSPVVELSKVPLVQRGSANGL

SMILES | inhibition of aptamer binding
O=C(CSc1nc2ccccc2c(=O)n1-c1ccc(F)cc1)NC1CC1 | 0% (inactive)
CCN(CC(=O)NCc1ccc(Cl)cc1)C(=O)c1c(C)noc1C | 0% (inactive)
CC(Sc1nncn1C)C(=O)Nc1cc(C(F)(F)F)ccc1N1CCOCC1 (stereo not given) | 0% (inactive)
NC(=O)c1ccsc1NC(=O)COC(=O)Cc1n[nH]c(=O)c2ccccc12 | 2% (inactive)
O=C(COC(=O)c1ccccc1)Nc1cccc(S(=O)(=O)N2CCOCC2)c1 | 1% (inactive)
O=C(Nc1ccc(N2CCOCC2)cc1)c1cccc(S(=O)(=O)N2CCOCC2)c1 | 2% (inactive)
CONC(=O)c1cc(OCC(F)(F)F)ccc1OCC(F)(F)F | 0% (inactive)
O=C(COC(=O)c1ccc(O)cc1O)c1ccc2c(c1)OCCO2 | 44% (active)
COc1ccc(Nc2ncnc3sc(C)cc23)cc1 | 0% (inactive)
CC(=O)N1CC[n+]2c(-c3ccc([N+](=O)[O-])cc3)csc21 | 92% (active)
Cc1cccc(Nc2ccccc2C(=O)NCc2ccco2)c1C | 0% (inactive)
Cc1ccc(/C=C2/SC(=S)N(CCC(=O)NCCCN3CCOCC3)C2=O)cc1 | 5% (inactive)
O=c1ccc2c(-c3ccccc3S(=O)(=O)O)c3ccc(O)c(O)c3oc-2c1O | 75% (active)
CSc1nc2ccccc2c(=O)n1Cc1ccc(F)cc1 | 76% (active)
Cc1ccc(C)c(NC(=O)C2CC(=O)N(C(C)C)C2)c1 (stereo not given) | 2% (inactive)
Cc1nn(Cc2ccc(Cl)c(Cl)c2)c(C)c1NC(=O)c1cc(C2CC2)on1 | 0% (inactive)
c1ccc(CC2CCN(c3nc4ccccc4n4cnnc34)CC2)cc1 | 0% (inactive)
CCn1cnc2scc(-c3ccc(C)c(C)c3)c2c1=O | 0% (inactive)
CCOC(=O)c1ccc(S(=O)(=O)N(CCO)Cc2cc3cc(OC)c(OC)cc3[nH]c2=O)cc1 | 0% (inactive)
Cc1ccc(-c2nn(-c3ccccc3)cc2/C=C2\SC(=S)N(CCCCCC(=O)O)C2=O)o1 | 48% (active)
COCCN(C(=O)c1ccccc1F)c1c(N)n(Cc2ccccc2)c(=O)[nH]c1=O | 2% (inactive)
Brc1ccc(-c2nnc(-c3ccccc3)o2)o1 | 5% (inactive)
COc1cc(NS(=O)(=O)c2ccc3ccccc3c2)c2ncccc2c1 | 0% (inactive)
COc1ccc(C2c3ccc(O)cc3Oc3ncn(CCCO)c(=N)c32)cc1OC (stereo not given) | 0% (inactive)

SMILES | inhibition of aptamer binding
Cc1ccccc1CSc1nnc(-c2ccccc2)c(=O)[nH]1 | 3% (inactive)
O=C(O)/C(=C/c1cccnc1)NC(=O)c1ccccc1 | 53% (active)
O=C(NCCCN1CCCCC1)c1ccc2c(c1)NC(=O)C(N1CCOCC1)S2 (stereo not given) | 3% (inactive)
COCCn1c(SCC(=O)c2[nH]c(C)c(C(C)=O)c2C)nc2ccccc2c1=O | 0% (inactive)
CC1=NCCN1S(=O)(=O)c1ccc(Br)c(C)c1 | 8% (inactive)
CC(C)c1ccc(Nc2nnc(SCC(=O)c3nnc(-c4ccccc4)o3)s2)cc1 | 0% (inactive)
CCOC(=O)c1sc2nc(CSCC(=O)OCc3ccc(C(=O)OC)o3)[nH]c(=O)c2c1C | 2% (inactive)
COc1ccccc1CNC(=O)c1ccc(CS(=O)(=O)c2ccccc2)o1 | 0% (inactive)
COc1ccc(C2CC(c3ccc([N+](=O)[O-])cc3)=NN2C(C)=O)cc1 (stereo not given) | 0% (inactive)
COc1ccc(CN2CCN(Cc3cn(C)nc3-c3ccccc3)CC2CCO)c(C)c1C (stereo not given) | 0% (inactive)
COc1cccc(C2SCC(=O)N2c2cccc(C)c2)c1OC (stereo not given) | 2% (inactive)
CC(C)CN(C(=O)c1cccc(S(=O)(=O)N2CCCCC2)c1)C1CCS(=O)(=O)C1 (stereo not given) | 92% (active)
Cc1nn(CC(=O)NCc2ccccn2)c(C)c1[N+](=O)[O-] | 1% (inactive)
Cc1ccccc1-c1nnn(CC(=O)c2ccc(S(=O)(=O)N3CCCC3)cc2)n1 | 47% (active)
Cc1ccccc1CN1CCN(CC(=O)NCc2ccccn2)C1=O | 51% (active)
Cc1nn(C)c(Cl)c1CN1CCC(n2nccc2NC(=O)C2CCCC2)CC1 | 4% (inactive)
O=C1CCCN1C(=O)COc1ccc([N+](=O)[O-])cc1 | 1% (inactive)
COc1ccc(CCNC(=O)c2ccc(CS(=O)(=O)c3ccc(Br)cc3)o2)cc1OC | 1% (inactive)
Cc1nn2cc(-c3ccc(Cl)cc3)cnc2c1Br | 4% (inactive)
O=[N+]([O-])c1cccc2ncccc12 | 4% (inactive)
COc1ccc(S(=O)(=O)N2CCOCC2)cc1C(=O)NC1CCCCC1 | 3% (inactive)
COc1ccc(OC)c(CNC(=O)Cn2nc(C)c3c(C)n(-c4ccc(C)cc4)nc3c2=O)c1 | 0% (inactive)
O=c1[nH]nc(Cc2ccccn2)c2ccccc12 | 0% (inactive)
O=C(NC1C2CC3CC(C2)CC1C3)c1ccc(N2CCNCC2)c([N+](=O)[O-])c1 (stereo not given) | 98% (active)

SMILES | inhibition of aptamer binding
CS(=O)(=O)N1CCN(c2ccc(C(=O)NC3C4CC5CC(C4)CC3C5)cc2[N+](=O)[O-])CC1 (stereo not given) | 0% (inactive)
O=c1c([N+](=O)[O-])cccn1Cc1ccc(F)cc1Cl | 0% (inactive)
N#Cc1c(-c2ccccc2)nc(SCc2ccc([N+](=O)[O-])cc2)[nH]c1=O | 5% (inactive)
C/C(=N\Nc1nc(Nc2ccccc2)nc(N2CCOCC2)n1)c1cccs1 | 0% (inactive)
S=c1nc2ccccc2c2nc(-c3cccnc3)[nH]n12 | 0% (inactive)
Cc1csc(=O)n1CC(=O)OCC(=O)N(CC(C)C)c1c(N)n(Cc2ccccc2)c(=O)[nH]c1=O | 98% (active)
O=C(O)C1CCN(C(=O)OCc2ccccc2)CC1 | 0% (inactive)
Cc1nnc(NC(=O)CCC(=O)N2CCC(C)CC2)s1 | 2% (inactive)
Cc1cc(C)cc(N(CC(=O)N2CC=C(c3ccccc3)CC2)S(=O)(=O)c2c(C)noc2C)c1 | 0% (inactive)
COc1ccccc1N1CCN(CC(=O)Nc2ccnn2C2CCCC2)CC1 | 0% (inactive)
COc1nc(NC2CCCCC2)nc(N2CCCCCC2)n1 | 1% (inactive)
COc1ccc(S(=O)(=O)N2CN(CCc3ccc(OC)c(OC)c3)c3nc4ccccc4nc32)cc1 | 3% (inactive)
CCCCc1nc2ccccc2c(=O)n1NC(=O)c1c(O)c2cccc3c2n(c1=O)CC3 | 0% (inactive)
CN(C)CC(C)(C)CNC(=O)c1cc(Br)cc(Br)c1O | 6% (inactive)
Cc1cccc(NC(=S)NCc2ccc3[nH]c4c(c3c2)CCCC4)c1 | 0% (inactive)
O=[N+]([O-])c1ccccc1S(=O)(=O)Nc1cccc2cccnc12 | 46% (active)
Fc1ccc(CNc2nc3ccccc3n3nnnc23)cc1 | 2% (inactive)
C=CCSc1nc2c(c(=O)[nH]1)C(C(C)C)C(C#N)=C(N)O2 (stereo not given) | 2% (inactive)
CC1O[C@H](OC2C(COC3OC(CO)C(O)[C@H](O)C3O)OC(OC3CC[C@]4(C)C(CC[C@@]5(C)[C@@H]4C=C[C@]46OC[C@@]7(CCC(C)(C)C[C@H]74)C(O)C[C@@]56C)C3(C)C)C(O)C2O)C(O)C(O)C1O (stereo not given in full) | 0% (inactive)
Cc1nn(Cc2ccc(F)cc2)c(C)c1NC(=O)c1noc2c1CCc1ccccc1-2 | 73% (active)
COc1cc(OC)c(C2=NOC(C(=O)Nc3c(C)n(C)n(-c4ccccc4)c3=O)C2)cc1Cl (stereo not given) | 1% (inactive)
O=C(NNC(=S)NC1CC2CCC1C2)c1ccc(Cl)cc1 (stereo not given) | 2% (inactive)
O=C(NCC12CC3CC(C1)CC(CNC(=O)N1CCCC1)(C3)C2)N1CCCC1 | 54% (active)
O=C(COC(=O)c1ccc(F)cc1F)Nc1ncccn1 | 60% (active)

SMILES | inhibition of aptamer binding
Cc1ccc(-c2cc(C(=O)NC3CCN(Cc4ccccc4)CC3)c3ccccc3n2)cc1 | 0% (inactive)
O=C(N1CCCC1)C12CC3CC(C1)CC(C(=O)N1CCCC1)(C3)C2 | 3% (inactive)
O=C(NC1CCCC1)C(c1ccc(N2CCOCC2)cc1)N(C(=O)c1ccco1)c1ccccc1F (stereo not given) | 1% (inactive)
Cc1ncc(CC(=O)n2cc(C(=O)c3cc(Cl)ccc3O)cn2)s1 | 6% (inactive)
O=C(CNC(=O)c1n[nH]c2ccccc12)Nc1cc(Cl)ccc1Cl | 0% (inactive)
Cc1ccc(C(=O)N/C(=C/c2cccnc2)C(=O)O)cc1 | 0% (inactive)
CCc1cccc(CC)c1NC(=S)NCc1ccc2[nH]c(C)cc2c1 | 0% (inactive)
O=C(c1cnn(-c2ccc(Cl)cc2)c1)c1ccccc1O | 47% (active)
CCCc1noc2c1/C(=N\O)CCC2 | 0% (inactive)
Cc1cc(OCC(=O)N(C)c2c(N)n(Cc3ccccc3)c(=O)[nH]c2=O)c(C(C)C)cc1Cl | 1% (inactive)
NC(=O)c1nnsc1-c1ccc(-c2snnc2C(N)=O)cc1 | 1% (inactive)
CCN1C(=O)[C@H]2[C@@H](c3ccc(-c4ccc(F)cc4)cc3)N[C@@](Cc3ccccc3)(C(=O)OC)[C@H]2C1=O | 0% (inactive)
C/C(=N\Nc1nc2ccccc2[nH]1)c1cccs1 | 100% (active)
Cc1ccc(S(=O)(=O)CCC(=O)OCC(=O)NCCc2ccc(S(N)(=O)=O)cc2)cc1 | 0% (inactive)
O=C(CCNC(=O)c1ccccc1)NN=Cc1ccc(Br)o1 | 58% (active)
O=[N+]([O-])c1cc(Cl)cc(/C=N/NC(=S)Nc2cc(S(=O)(=O)N3CCOCC3)ccc2Cl)c1O | 98% (active)
O=C(N/N=C/C=C/c1ccco1)c1cccs1 | 7% (inactive)
COc1cc(OC)cc(C(=O)Nc2nnc(SCC(=O)NCC3CCCO3)s2)c1 (stereo not given) | 0% (inactive)
O=C(N/N=C/c1cccc(Br)c1)c1ccc(N2CCCC2=O)cc1 | 0% (inactive)
Cc1ccc(C(CNC(=O)Nc2cccc(C)c2)N2CCN(C)CC2)cc1 (stereo not given) | 53% (active)
CC1CCCCC1NC(=O)CN1CCC(O)(c2ccc3c(c2)OCO3)CC1 (stereo not given) | 1% (inactive)
CCC(C)(C(=O)NC1CCCC1)N(C(=O)CNC(C)=O)c1ccc(C)cc1 (stereo not given) | 3% (inactive)
CN(C)S(=O)(=O)c1cccc(C(=O)OCC(=O)N2CCCC2=O)c1 | 0% (inactive)
